Inconclusive results are not listed. Calls of active or inactive are those of the source. The calls were made as follows, unless noted: active = hit-call score of the fitted dose curve at least 0.9, where 1 is the maximum; inconclusive = response in the unintended direction; inactive = score below 0.9.
Legend:
[1] = target: Retinoic acid receptor alpha (Homo sapiens) (UniProt P10276); assay: ATG_DR5_RAR_CIS: Attagene CIS-FACTORIAL HepG2 Assay for human Retinoic Acid Receptor Alpha (RARE), DR5 submotif (AID 2282934; active = hit-call score of the fitted dose curve at least 0.9, where 1 is the maximum; inactive = score below 0.9); conditions: HepG2 Attagene cis-factorial RARE DR5 reporter, mRNA; actives raise or lower the signal
Chain of Retinoic acid receptor alpha (Homo sapiens) (P10276 whole entry, looked up): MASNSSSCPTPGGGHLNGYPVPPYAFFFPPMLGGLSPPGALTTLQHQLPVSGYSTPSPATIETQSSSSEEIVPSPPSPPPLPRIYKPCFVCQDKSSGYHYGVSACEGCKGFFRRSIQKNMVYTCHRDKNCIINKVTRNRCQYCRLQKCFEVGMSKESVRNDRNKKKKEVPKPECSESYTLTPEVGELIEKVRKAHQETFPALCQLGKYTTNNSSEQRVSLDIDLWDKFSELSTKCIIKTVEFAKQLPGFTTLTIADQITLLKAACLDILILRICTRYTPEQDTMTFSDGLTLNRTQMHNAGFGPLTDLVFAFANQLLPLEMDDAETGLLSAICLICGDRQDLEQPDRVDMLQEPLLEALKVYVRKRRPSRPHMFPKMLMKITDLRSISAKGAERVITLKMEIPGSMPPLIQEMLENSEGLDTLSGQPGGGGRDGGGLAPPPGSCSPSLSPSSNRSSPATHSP
Outline: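 HepG2 cells transiently transfected with multiplexed reporter units; DR5 cis-element drives reporter through endogenous transcription factors. After 24 h dosing, reporter mRNA quantified by RT-PCR, fluorescent labeling, HpaI digestion and capillary electrophoresis; bidirectional fitting versus DMSO.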

[2] = target: Nuclear receptor subfamily 1 group I member 3 (Homo sapiens) (UniProt Q14994); assay: ATG_CAR_TRANS: Attagene TRANS-FACTORIAL HepG2 Assay for human Constitutive Androstane Receptor (CAR) (AID 2282969); conditions: HepG2 Attagene TRANS-FACTORIAL CAR reporter;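 also: activators raise reporter mRNA above DMSO so AC50 marks induction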
Chain of Nuclear receptor subfamily 1 group I member 3 (Homo sapiens) (Q14994 whole entry, looked up, the tested form may be a part): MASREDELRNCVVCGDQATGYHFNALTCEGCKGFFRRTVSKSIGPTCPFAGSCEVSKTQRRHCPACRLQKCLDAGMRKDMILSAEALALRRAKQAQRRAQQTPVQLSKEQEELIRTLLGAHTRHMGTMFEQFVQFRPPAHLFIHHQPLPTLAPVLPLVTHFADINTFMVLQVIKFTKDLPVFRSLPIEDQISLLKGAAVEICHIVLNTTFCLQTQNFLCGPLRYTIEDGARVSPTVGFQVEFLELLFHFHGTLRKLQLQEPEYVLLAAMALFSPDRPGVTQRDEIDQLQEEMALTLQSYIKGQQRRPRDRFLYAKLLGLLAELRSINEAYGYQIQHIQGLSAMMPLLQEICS
Outline: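 HepG2 cells transiently transfected with GAL4-UAS reporter units; TRANS format reads activity of exogenous chimeric NR-Gal4 protein. After 24 h dosing, reporter mRNA quantified by RT-PCR, 6-FAM labelling and capillary electrophoresis; gain of signal fitted against DMSO.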

[3] = target: Oxysterols receptor LXR-beta (Homo sapiens) (UniProt P55055); assay: ATG_LXRb_TRANS: Attagene TRANS-FACTORIAL HepG2 Assay for human Liver X Receptor beta (LXRb) (AID 2282981); conditions: HepG2 Attagene TRANS GAL4-LXRb reporter, mRNA
Chain of Oxysterols receptor LXR-beta (Homo sapiens) (P55055 whole entry, looked up, the tested form may be a part): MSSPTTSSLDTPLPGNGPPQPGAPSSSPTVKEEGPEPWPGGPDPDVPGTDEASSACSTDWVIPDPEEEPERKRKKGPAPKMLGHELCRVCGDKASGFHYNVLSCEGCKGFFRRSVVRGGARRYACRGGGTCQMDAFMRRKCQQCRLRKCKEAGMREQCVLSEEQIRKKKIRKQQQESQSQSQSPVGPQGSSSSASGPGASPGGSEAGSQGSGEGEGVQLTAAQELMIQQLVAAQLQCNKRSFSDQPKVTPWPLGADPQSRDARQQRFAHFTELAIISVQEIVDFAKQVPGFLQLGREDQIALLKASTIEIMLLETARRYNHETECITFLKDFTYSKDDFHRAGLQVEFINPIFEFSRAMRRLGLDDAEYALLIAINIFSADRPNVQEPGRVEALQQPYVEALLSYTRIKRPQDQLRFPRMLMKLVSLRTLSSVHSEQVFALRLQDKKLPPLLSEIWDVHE
Outline: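 HepG2 cells transiently transfected with GAL4-UAS reporter units for chimeric NR-Gal4 proteins, dosed for 24 h. Reporter transcripts measured by RT-PCR and capillary electrophoresis; gain-of-signal fitting relative to DMSO.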

[4] = target: human Peroxisome Proliferator-activated Receptor delta (PPARd), PPARD (gene 5467) (UniProt Q03181); assay: ATG_PPARd_TRANS: Attagene TRANS-FACTORIAL HepG2 Assay for human Peroxisome Proliferator-activated Receptor delta (PPARd) (AID 2283002)
Chain of human Peroxisome Proliferator-activated Receptor delta (PPARd), PPARD (gene 5467) (Q03181 whole entry, looked up, the tested form may be a part): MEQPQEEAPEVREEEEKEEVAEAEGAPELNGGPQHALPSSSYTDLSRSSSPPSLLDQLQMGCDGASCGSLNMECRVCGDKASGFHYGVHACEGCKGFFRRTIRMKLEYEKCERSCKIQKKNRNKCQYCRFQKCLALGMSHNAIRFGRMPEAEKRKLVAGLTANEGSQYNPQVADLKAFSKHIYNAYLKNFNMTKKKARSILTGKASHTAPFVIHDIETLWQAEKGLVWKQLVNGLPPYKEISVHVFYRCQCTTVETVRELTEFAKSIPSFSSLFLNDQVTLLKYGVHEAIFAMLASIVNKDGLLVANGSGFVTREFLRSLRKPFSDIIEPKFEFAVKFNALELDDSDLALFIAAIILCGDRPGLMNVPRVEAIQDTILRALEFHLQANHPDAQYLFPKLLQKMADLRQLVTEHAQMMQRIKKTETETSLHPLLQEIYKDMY
Outline: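 HepG2 cells transiently transfected with GAL4-UAS multiplexed reporter units driven by exogenous chimeric NR-GAL4 proteins; 24 h compound exposure. Reporter mRNA measured by RT-PCR, 6-FAM primer extension, HpaI digestion and capillary electrophoresis; gain of signal fitted relative to DMSO.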

[5] = target: human RAR-related Orphan Receptor beta (RORb), RORB (gene 6096) (UniProt Q92753); assay: ATG_RORb_TRANS: Attagene TRANS-FACTORIAL HepG2 Assay for human RAR-related Orphan Receptor beta (RORb) (AID 2283010)
Chain of human RAR-related Orphan Receptor beta (RORb), RORB (gene 6096) (Q92753 whole entry, looked up, the tested form may be a part): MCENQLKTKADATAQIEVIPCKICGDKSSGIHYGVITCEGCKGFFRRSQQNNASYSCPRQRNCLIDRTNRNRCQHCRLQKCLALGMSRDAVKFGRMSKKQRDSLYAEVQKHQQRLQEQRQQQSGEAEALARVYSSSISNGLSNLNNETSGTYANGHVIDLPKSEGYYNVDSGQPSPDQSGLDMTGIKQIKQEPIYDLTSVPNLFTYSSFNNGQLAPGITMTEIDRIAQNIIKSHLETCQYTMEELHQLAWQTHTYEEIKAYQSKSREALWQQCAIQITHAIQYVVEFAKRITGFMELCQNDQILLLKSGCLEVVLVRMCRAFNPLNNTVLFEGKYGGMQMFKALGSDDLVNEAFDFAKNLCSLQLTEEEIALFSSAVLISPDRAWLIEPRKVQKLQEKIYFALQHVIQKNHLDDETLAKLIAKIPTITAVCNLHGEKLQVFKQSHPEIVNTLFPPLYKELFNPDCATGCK
Outline: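 Readout is reporter-gene mRNA induction, detected as fluorescence after RT-PCR and capillary electrophoresis, fitted for gain of signal against DMSO controls. Transiently transfected HepG2 liver cells carrying GAL4-UAS reporter constructs were treated for 24 hours.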

[6] = target: Bile acid receptor (Homo sapiens) (UniProt Q96RI1); assay: ATG_IR1_CIS: Attagene CIS-FACTORIAL HepG2 Assay for human Nuclear Receptor Subfamily 1 Group H Member 4 (NR1H4), IR1 submotif (AID 2282946; active = hit-call score of the fitted dose curve at least 0.9, where 1 is the maximum; inactive = score below 0.9); conditions: IR1 reporter transcription, actives raise or lower the signal
Chain of Bile acid receptor (Homo sapiens) (Q96RI1 whole entry, looked up): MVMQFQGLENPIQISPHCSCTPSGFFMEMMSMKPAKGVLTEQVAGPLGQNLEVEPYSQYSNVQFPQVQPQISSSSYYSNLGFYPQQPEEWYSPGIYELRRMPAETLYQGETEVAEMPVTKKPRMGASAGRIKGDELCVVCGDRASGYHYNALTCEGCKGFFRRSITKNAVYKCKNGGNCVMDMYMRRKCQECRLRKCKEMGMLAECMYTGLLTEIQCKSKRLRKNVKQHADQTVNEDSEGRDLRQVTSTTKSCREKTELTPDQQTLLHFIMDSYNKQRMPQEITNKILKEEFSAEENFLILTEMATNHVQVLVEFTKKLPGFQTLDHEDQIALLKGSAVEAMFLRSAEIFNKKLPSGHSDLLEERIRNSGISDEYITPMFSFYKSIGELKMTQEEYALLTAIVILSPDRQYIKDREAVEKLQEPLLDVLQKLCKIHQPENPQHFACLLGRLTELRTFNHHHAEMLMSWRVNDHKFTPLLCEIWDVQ
Outline: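 HepG2 cells transiently transfected with multiple cis-promoter-driven reporter units to measure endogenous transcription factor activity; 24 h exposure. Reporter mRNA read by RT-PCR, FAM labelling, HpaI digestion and capillary electrophoresis. Bidirectional fit versus DMSO.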

[7] = ATG_M_19_TRANS: Attagene TRANS-FACTORIAL HepG2 Assay for M19 Transcription Factor (Internal Marker) (AID 2282974); conditions: HepG2 Attagene TRANS-FACTORIAL M19 internal marker reporter
Outline: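 Cells: human HepG2, transiently transfected with multiplexed reporter transcription units. Exposure: 24 h. Detection: RT-PCR of reporter mRNA with capillary electrophoresis. Analysis: gain-of-signal vs DMSO.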

[8] = ATG_M_32_TRANS: Attagene TRANS-FACTORIAL HepG2 Assay for M32 Transcription Factor (Internal Marker) (AID 2282984); conditions: HepG2 Attagene TRANS M32 internal marker reporter
Outline: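 HepG2 cells transiently transfected with GAL4-UAS reporter units, dosed for 24 hours. Reporter mRNA quantified by RT-PCR, 6-FAM labelling, HpaI digestion and capillary electrophoresis; internal-marker signal fitted upward relative to DMSO.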

[9] = target: Nuclear receptor subfamily 4 group A member 2 (Homo sapiens) (UniProt P43354); assay: ATG_NURR1_TRANS: Attagene TRANS-FACTORIAL HepG2 Assay for human Nuclear Receptor Related Protein 1 (NURR1) (AID 2282985); conditions: HepG2 Attagene TRANS reporter, mRNA readout
Chain of Nuclear receptor subfamily 4 group A member 2 (Homo sapiens) (P43354 whole entry, looked up, the tested form may be a part): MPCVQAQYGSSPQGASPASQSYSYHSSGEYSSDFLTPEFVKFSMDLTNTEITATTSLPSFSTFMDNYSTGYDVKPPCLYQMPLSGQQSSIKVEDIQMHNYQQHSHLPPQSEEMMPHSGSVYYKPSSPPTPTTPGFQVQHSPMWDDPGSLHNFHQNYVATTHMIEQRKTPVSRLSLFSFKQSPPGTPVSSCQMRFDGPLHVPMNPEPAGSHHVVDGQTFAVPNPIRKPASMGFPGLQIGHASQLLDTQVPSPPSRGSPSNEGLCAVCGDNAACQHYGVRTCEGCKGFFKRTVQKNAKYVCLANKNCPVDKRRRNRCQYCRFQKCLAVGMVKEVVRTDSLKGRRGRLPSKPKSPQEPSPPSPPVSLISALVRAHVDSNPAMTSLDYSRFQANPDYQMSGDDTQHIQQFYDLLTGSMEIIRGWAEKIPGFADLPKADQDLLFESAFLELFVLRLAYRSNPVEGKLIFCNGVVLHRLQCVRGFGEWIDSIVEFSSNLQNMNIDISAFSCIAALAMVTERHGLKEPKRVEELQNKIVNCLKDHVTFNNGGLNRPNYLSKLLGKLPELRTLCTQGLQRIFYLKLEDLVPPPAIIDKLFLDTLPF
Outline: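 HepG2 cells transiently transfected with NURR1-Gal4 chimera and GAL4-UAS reporter units; after 24 hr compound exposure, reporter mRNA quantified by RT-PCR and capillary electrophoresis; gain of signal fitted against DMSO.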

[10] = target: human Thyroid Receptor alpha (THRa1), THRA (gene 7067) (UniProt P10827); assay: ATG_THRa1_TRANS: Attagene TRANS-FACTORIAL HepG2 Assay for human Thyroid Receptor alpha (THRa1) (AID 2283014)
Chain of human Thyroid Receptor alpha (THRa1), THRA (gene 7067) (P10827 whole entry, looked up, the tested form may be a part): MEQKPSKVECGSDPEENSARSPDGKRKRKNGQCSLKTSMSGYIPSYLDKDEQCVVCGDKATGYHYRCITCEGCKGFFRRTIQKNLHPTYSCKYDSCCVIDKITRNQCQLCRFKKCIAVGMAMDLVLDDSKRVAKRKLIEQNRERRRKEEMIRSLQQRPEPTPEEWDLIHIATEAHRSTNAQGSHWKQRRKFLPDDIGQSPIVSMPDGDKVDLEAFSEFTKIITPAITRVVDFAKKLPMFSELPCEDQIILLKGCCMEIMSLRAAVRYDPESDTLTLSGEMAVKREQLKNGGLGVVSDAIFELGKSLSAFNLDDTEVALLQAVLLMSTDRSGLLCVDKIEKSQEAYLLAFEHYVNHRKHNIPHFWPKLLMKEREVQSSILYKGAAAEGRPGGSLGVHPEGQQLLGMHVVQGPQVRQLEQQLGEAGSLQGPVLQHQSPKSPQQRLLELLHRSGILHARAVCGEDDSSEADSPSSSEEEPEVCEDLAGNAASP
Outline: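 HepG2 cells transiently transfected with chimeric NR-Gal4 and GAL4-UAS reporter units, dosed 24 h. Reporter mRNA quantified by RT-PCR, fluorescent labeling, HpaI digestion and capillary electrophoresis; gain-of-signal fit versus DMSO.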

[11] = TOX21_p53_BLA_p3_viability: Viability Assessment in the Tox21 HCT-116 p53 Agonism Beta-lactamase Assay, Phase 3 (AID 2283593);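 also: cells exposed to compound for 16 h before reading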
Outline: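 HCT116 cells, 4000/well, dosed 5 h after plating by pin transfer (217-fold dilution from DMSO stock) and incubated 16 h at 37C, 5% CO2. Viability read as ATP luminescence with CellTiter-Glo after 30 min at room temperature.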

[12] = TOX21_p53_BLA_p4_viability: Viability Assessment in the Tox21 HCT-116 p53 Agonism Beta-lactamase Assay, Phase 4 (AID 2283597);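 also: hits lower the luminescence signal meaning cytotoxicity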
Outline: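 HCT-116 p53-bla cells, 4000/well, dosed after 5 h attachment and incubated 16 h at 37 °C, 5% CO2. Viability from CellTiter-Glo ATP luminescence after 30 min at room temperature, taken after the beta-lactamase read; loss of signal indicates cytotoxicity.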

[13] = ACEA_ER_AUC_viability: ACEA Biosciences xCELLigence Real-Time Cell Analysis on Estrogen Receptor Agonism for Viability (AID 2283782);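 also: continuous compound exposure with impedance area under curve over 80 h; hit means loss of impedance signal meaning reduced cell growth or viability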
Outline: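 T47D cells preconditioned in phenol red-free RPMI with charcoal-stripped FBS, then dosed with 8-point 1:4 series from 100 uM (up to 0.5% DMSO). Impedance monitored up to ~80 h; area-under-curve loss versus DMSO taken as viability.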

[14] = ATG_PPRE_CIS: Attagene CIS-FACTORIAL HepG2 Assay for human Peroxisome Proliferator-activated Response Element (PPRE) (AID 2282958; active = hit-call score of the fitted dose curve at least 0.9, where 1 is the maximum; inactive = score below 0.9); conditions: HepG2 PPRE cis-element reporter, Attagene transcription factor profiling; actives raise or lower the signal
Outline: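 Cells are first transfected transiently with the multiplexed reporter library, then dosed for 24 h. Total RNA is reverse-transcribed, amplified, fluorescently end-labeled and HpaI-cut before capillary electrophoresis; activity is fitted bidirectionally against DMSO controls.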

[15] = target: human RAR-related Orphan Receptor gamma (RORg), RORC (gene 6097) (UniProt P51449); assay: ATG_RORg_TRANS: Attagene TRANS-FACTORIAL HepG2 Assay for human RAR-related Orphan Receptor gamma (RORg) (AID 2283011)
Chain of human RAR-related Orphan Receptor gamma (RORg), RORC (gene 6097) (P51449 whole entry, looked up, the tested form may be a part): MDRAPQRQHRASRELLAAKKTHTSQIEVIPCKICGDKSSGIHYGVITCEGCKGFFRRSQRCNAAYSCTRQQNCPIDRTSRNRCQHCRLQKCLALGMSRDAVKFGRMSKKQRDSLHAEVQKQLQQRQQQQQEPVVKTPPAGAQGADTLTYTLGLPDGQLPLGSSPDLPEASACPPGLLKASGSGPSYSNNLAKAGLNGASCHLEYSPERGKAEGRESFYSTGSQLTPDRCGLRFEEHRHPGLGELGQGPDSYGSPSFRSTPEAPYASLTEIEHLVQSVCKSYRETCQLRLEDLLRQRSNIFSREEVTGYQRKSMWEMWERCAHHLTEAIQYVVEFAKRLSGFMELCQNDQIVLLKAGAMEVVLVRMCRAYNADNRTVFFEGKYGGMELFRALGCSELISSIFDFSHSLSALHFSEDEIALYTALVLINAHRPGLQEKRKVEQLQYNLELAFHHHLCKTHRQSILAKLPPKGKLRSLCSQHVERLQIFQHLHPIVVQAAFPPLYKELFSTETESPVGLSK
Outline: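 HepG2 cells transiently transfected with GAL4-UAS reporter units and chimeric RORg-Gal4 construct; after 24 h chemical exposure, reporter mRNA measured by RT-PCR with fluorescent capillary electrophoresis, gain of signal fitted against DMSO.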

[16] = target: Oxysterols receptor LXR-alpha (Homo sapiens) (UniProt Q13133); assay: ATG_LXRa_TRANS: Attagene TRANS-FACTORIAL HepG2 Assay for human Liver X Receptor alpha (LXRa) (AID 2282980); conditions: HepG2 Attagene TRANS reporter, LXRa transactivation
Chain of Oxysterols receptor LXR-alpha (Homo sapiens) (Q13133 whole entry, looked up, the tested form may be a part): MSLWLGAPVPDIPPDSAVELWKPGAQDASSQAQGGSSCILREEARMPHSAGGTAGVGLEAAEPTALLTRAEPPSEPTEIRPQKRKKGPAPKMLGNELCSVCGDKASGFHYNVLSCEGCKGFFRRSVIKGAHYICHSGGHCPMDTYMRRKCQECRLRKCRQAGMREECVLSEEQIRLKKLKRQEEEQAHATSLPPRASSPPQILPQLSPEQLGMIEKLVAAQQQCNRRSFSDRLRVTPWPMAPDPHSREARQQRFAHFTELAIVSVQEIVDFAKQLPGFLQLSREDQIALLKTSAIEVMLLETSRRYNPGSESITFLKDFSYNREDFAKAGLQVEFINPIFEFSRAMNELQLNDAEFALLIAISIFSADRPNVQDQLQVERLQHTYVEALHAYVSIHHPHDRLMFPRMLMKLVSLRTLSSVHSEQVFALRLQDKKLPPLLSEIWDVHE
Outline: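 HepG2 cells transiently transfected with GAL4-UAS reporter units for chimeric NR-Gal4 proteins, exposed to chemicals for 24 h. Reporter mRNA quantified by RT-PCR and capillary electrophoresis; gain of signal fitted relative to DMSO.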

[17] = CCTE_Harrill_HTTr_Viability_MCF7: CCTE's 6-hour Cell Viability Assessment for the High-Throughput Transcriptomics (HTTr) Platform, in MCF-7 cells cultured in DMEM + 10% fetal bovine serum, Harrill Lab (AID 2284010; active = hit-call score of the fitted dose curve at least 0.9, where 1 is the maximum; inactive = score below 0.9)
Outline: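 Cells were dosed with chemicals in an eight-point dilution series, imaged 6 hours later for propidium iodide uptake, and the endpoint was analyzed by bidirectional fitting against DMSO as negative control.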

[18] = CCTE_Harrill_HTTr_Apoptosis_MCF7: CCTE's 6-hour Apoptosis Assessment for the High-Throughput Transcriptomics (HTTr) Platform, in MCF-7 cells cultured in DMEM + 10% fetal bovine serum, Harrill Lab (AID 2284011; active = hit-call score of the fitted dose curve at least 0.9, where 1 is the maximum; inactive = score below 0.9)
Outline: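 MCF-7 cells in DMEM + 10% FBS exposed 6 h to chemicals over an eight-point dilution series. Caspase-3/7 activation imaged by high-content CellEvent Green staining; fitted bidirectionally versus DMSO.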

[19] = ATG_GAL4_TRANS: Attagene TRANS-FACTORIAL HepG2 Assay for GAL4 (Internal Marker) (AID 2282976); conditions: HepG2 Attagene TRANS GAL4 internal marker reporter
Outline: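 Background-control readout: GAL4-UAS reporter transcript in transiently transfected HepG2 cells after 24 h compound exposure. Measured by RT-PCR, 6-FAM primer extension, HpaI digest and capillary electrophoresis; gain-of-signal fit versus DMSO.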

[20] = TOX21_p53_BLA_p2_viability: Viability Assessment in the Tox21 HCT-116 p53 Agonism Beta-lactamase Assay, Phase 2 (AID 2283591);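 also: compound exposure lasted 16 h at 37 °C; actives lower the ATP signal meaning cytotoxicity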
Outline: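 HCT116 p53-bla cells, 4000/well, dosed after 5 h plating (217-fold dilution of DMSO stocks) and incubated 16 h at 37C. Viability taken as cellular ATP by CellTiter-Glo luminescence after 30 min RT; signal loss marks cytotoxicity.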

Measured: AC50

CC(C)c1ccc(O)cc1
inactive: [1] | [2] | [3] | [4] | [5]

CCCCNP(N)(N)=S
inactive: [6] | [7] | [3] | [8] | [9] | [4] | [10] | [11] | [12] | [13]

O=C(NCNC(=O)NC1C(=O)NC(=O)N1CO)NC1C(=O)NC(=O)N1CO (configuration not stated)
inactive: [1] | [6] | [14] | [4] | [5] | [15] | [10] | [12]
active: [13] 9.92 µM

[Cl][Sb]([Cl])[Cl]
inactive: [1] | [14] | [2] | [16] | [3] | [4] | [5] | [15] | [10] | [12] | [17] | [18]
active: [13] 87.8 µM

CN(C)CCC#N
inactive: [1] | [7] | [19] | [16] | [3] | [8] | [15] | [10] | [20] | [12] | [13] | [17] | [18]

CCOC(=O)N(C)N=O
inactive: [1] | [14] | [7] | [19] | [16] | [3] | [4] | [10] | [20] | [11] | [17] | [18]

O=C(O)CCl
inactive: [1] | [7] | [5] | [15] | [10] | [13]

CC=Cc1ccc2c(c1)OCO2
inactive: [1] | [2] | [7] | [3] | [9] | [4] | [5] | [15] | [10] | [11] | [12] | [13]

Nc1ccccc1
inactive: [14] | [19] | [16] | [3] | [8] | [10] | [13] | [17] | [18]

COCC(=O)N(c1c(C)cccc1C)N1CCOC1=O
inactive: [6] | [2] | [7] | [19] | [8] | [4] | [20] | [11]

— PubChem BioAssay (EPA / NIEHS)
